# S-ASM inh: blocks human secretory acid sphingomyelinase. P17405. placental ASM, HMU-PC fluorogenic substrate, 60 min. Potency, µM (titrated, usually from 57.5 µM), without a hit: at the top dose activity change, negative = inhibition, hits mostly inhibitors. actives 0.006% (n = 340,000); further: potency means the concentration at half of the fitted maximal effect
# Target sequence (P17405 47-631 limits assumed): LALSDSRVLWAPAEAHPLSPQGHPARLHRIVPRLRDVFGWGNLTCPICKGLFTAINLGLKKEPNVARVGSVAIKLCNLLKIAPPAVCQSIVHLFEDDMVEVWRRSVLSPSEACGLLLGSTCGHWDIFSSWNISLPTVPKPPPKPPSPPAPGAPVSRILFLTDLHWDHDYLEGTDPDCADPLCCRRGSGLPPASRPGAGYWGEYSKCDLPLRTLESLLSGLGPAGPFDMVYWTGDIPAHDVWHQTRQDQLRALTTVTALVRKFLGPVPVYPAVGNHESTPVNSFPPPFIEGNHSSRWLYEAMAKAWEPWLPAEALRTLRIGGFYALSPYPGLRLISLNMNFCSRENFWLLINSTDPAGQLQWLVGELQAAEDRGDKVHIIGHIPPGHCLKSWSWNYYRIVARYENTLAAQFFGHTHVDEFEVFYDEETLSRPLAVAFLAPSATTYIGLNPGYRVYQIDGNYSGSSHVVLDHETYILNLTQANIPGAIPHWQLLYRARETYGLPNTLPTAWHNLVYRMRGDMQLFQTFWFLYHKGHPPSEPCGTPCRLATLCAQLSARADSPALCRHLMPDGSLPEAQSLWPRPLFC
#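 HMU-PC0 cleavage (9 uM final) by human placental ASM, 60 min at 37 °C following 10 min compound exposure at RT; stopped at pH 10, fluorescence Ex 386/Em 447 nm.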
# TGFb SMAD3 inh: inhibitors of TGF-b signaling. HepG2 CAGA-GFP TGF-b/SMAD3 reporter, GFP fluorescence, 18 h; TGF-beta stimulated, 500 pg/mL final. Potency, µM (series often up to 46.1 µM), inactives show top-dose activity, negative = inhibition, actives largely listed as inhibitors. actives 1.2% (n = 410,000); further: potency means the concentration at half of the fitted maximal effect; on the % scale 0 is the no-effect control and ±100 the full control effect; nearly all actives have a fitted effect of over 65% in size
#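 GFP signal (ex488/em500-530) from TGF-beta-stimulated HEPG2 CAGA-GFP cells, 500 pg/mL final, 18 h at 37 degrees C in DMEM plus 1% FBS, normalized to unstimulated and DMSO-stimulated controls.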
# TDP1 cell CPT: growth inhibition of DT40 Tdp1-/-;hTDP1 cells with camptothecin (screen for TDP1 inhibitors). chicken DT40 Tdp1-/-;hTDP1 cells + 20 nM CPT, ATP luminescence, 48 h. Potency, µM (highest dose often 46.2 µM), for the others: top-dose activity change, negative = growth inhibition, usual class: inhibitors. actives 12% (n = 420,000). AID 686979; further: potency means the concentration at half of the fitted maximal effect; on the % scale 0 is the no-effect control and ±100 the full control effect; nearly all actives have a fitted effect of over 55% in size
#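 Chicken DT40 Tdp1-/- cells stably complemented with human TDP1 were seeded at 400 cells/well in medium containing 20 nM camptothecin, exposed to pin-transferred compounds, and grown at 37 °C for at least 48 hr. Viability was read as ATP luminescence.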
# DT40 TDP1 no CPT: qHTS for Inhibitors of human tyrosyl-DNA phosphodiesterase 1 (TDP1): qHTS in cells in absence of CPT | DT40 Tdp1-/- hTDP1 cells, no CPT, ATP luminescence, 48 h | Potency, µM (top dose mostly 46.2 µM), inactives show top-dose activity change, negative = growth inhibition, hits mostly inhibitors | actives 15% (n = 420,000) | AID 686978, 2013; further: potency means the concentration at half of the fitted maximal effect; on the % scale 0 is the no-effect control and ±100 the full control effect; nearly all actives have a fitted effect of over 55% in size
#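 Chicken DT40 Tdp1-/- cells stably complemented with human TDP1 were seeded at 400 cells/well with DMSO in place of 20 nM camptothecin. After compound pinning, cells grew at least 48 hr at 37 °C; viability read by CellTiter-Glo luminescence.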
# HepG2 tox: HepG2 cytotoxicity, counter-screen for TGF-b inhibitors; actives 0.76% (n = 410,000); Potency, µM (highest dose often 46.1 µM), for the others: top-dose activity change, negative = cytotoxicity, most hits filed as cytotoxic; HepG2 CAGA-GFP viability, ATP luminescence, 18 h; further: potency means the concentration at half of the fitted maximal effect
#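 CellTiter-Glo luminescence gave cytotoxicity after 18 hours at 37 degrees C. The cells were HepG2 CAGA-GFP in 1% FBS DMEM, stimulated with 500 pg/mL TGF-beta after compound addition. %Activity was normalised to no-cell wells (complete cell-killing) and DMSO (no toxicity), and curves were fitted and classified.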
# IL-1B inflam inh: inflammasome signaling inhibition, IL-1 beta readout; THP-1 LPS/ATP IL-1B secretion, AlphaLISA, 16 h; hits give low values; activity change, % at 57.5 µM; actives 4.7% (n = 360,000); AID 743279; in the data active means activity change below about -50%; inconclusive means mostly about -30% to -49%; further: on the % scale 0 is the no-effect control and ±100 the full control effect
#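 THP-1 cells pretreated 1 hr with compounds (up to 57.5 uM final), then stimulated with LPS (250 ng/mL final) plus ATP (1.25 mM final); secreted IL-1B measured by AlphaLISA after 16 hr, decreased signal indicating inhibition.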
# An asterisk follows results filed as active; i = inactive; u = inconclusive; x = no result given; [ ] = another dose, or the depositor's remark. This is a sample that favours compounds with a hit; in the whole collection about 19% have one here. Unless noted, the call rests on the fitted dose curve; in most records, active means well fitted curve in the direction sought with a large enough effect; inconclusive means small, poorly fitted or top-dose-only effect, or another doubt; inactive means no such curve, though single readings can be large; an effect the other way counts as inactive or inconclusive.
SMILES,S-ASM inh,TGFb SMAD3 inh,TDP1 cell CPT,DT40 TDP1 no CPT,HepG2 tox,IL-1B inflam inh
CCOC(=O)CC(=O)CSc1nc2ccccc2c(=O)n1CCc1ccc(S(N)(=O)=O)cc1,x,-10%,u,u,2%,x
Cc1ccc(S(=O)(=O)N2CCC(=O)N(CCOCc3ccc(C(F)(F)F)cc3)CC2)cc1,-1%,11µM*,4.6µM*,8.2µM*,-23%,u
COc1ccccc1NC(=O)CCC(=O)c1ccc(-c2ccccc2)cc1,-1%,-38%,u,23µM*,-4%,61
N#CC1=C(N)Oc2ccc3ccccc3c2C1c1cccnc1 (stereo unspecified),-3%,-26%,3.7µM*,5.2µM*,-27%,0
Cc1ccc(NC(=O)COC(=O)c2ccc3c(c2)C(=O)N(CCc2ccccc2)C3=O)c(C)c1,4%,4%,u,6.5µM*,-3%,6
COc1ccc(C=C(c2nc3ccccc3s2)c2nc3ccccc3s2)cc1O,-5%,0%,u,21µM*,-29%,-98*
CNc1cc(N2CCCC2)ccc1[N+](=O)[O-],-12%,17%,-1%,18%,-22%,12
CON(C)S(=O)(=O)c1ccc2c(c1)N(Cc1ccc(C)cc1)C(=O)C1CCCN21 (stereo unspecified),6%,-3%,3%,-9%,-4%,-12
COc1cc(Cl)c(C)cc1NC(=O)Cc1ccc(OC)c(OC)c1,-1%,2%,-28%,15µM*,-22%,-21
CCOC(=O)OCC/C(SC(=O)OCC)=C(\C)N(C=O)Cc1cnc(C)nc1N,x,x,3%,-1%,x,x
Cc1[nH]c2ccccc2c1/C=C/c1cc[n+](C)cc1,u,92%,0.65µM*,0.92µM*,0%,9
CCN1C(=O)[C@H]2[C@@H](c3ccc(-c4cccc(Cl)c4)c(OC)c3)N3CCC[C@@]3(C(=O)OC)[C@H]2C1=O,17%,u,13µM*,9.2µM*,-6%,-51*
COc1ccccc1NC(=S)NC(NC(=O)CC(C)C)C(Cl)(Cl)Cl (stereo unspecified),-1%,-13%,u,u,-26%,16
CCOc1ccc2nc(NC(=O)CCn3cccc3)sc2c1,0%,-7%,-9%,-2%,-25%,-11
O=C(Nc1ccc([N+](=O)[O-])cc1)Nn1cnnc1,-2%,-16%,-23%,3%,-23%,-1
Cc1[nH]n(-c2ccc([N+](=O)[O-])cc2)c(=O)c1C=NCCc1c(C)[nH]c2ccccc12,-18%,-15%,16µM*,16µM*,-30%,0
CCOc1ccc(OCCC(=O)OCC(=O)c2c(N)n(C)c(=O)n(C)c2=O)cc1,-1%,-9%,-9%,-27%,-17%,6
COc1cc(/C=C/C(C)=O)cc(OC)c1OC,4%,0%,-30%,u,18%,u
CC1CCCCN1S(=O)(=O)c1cccc2nonc12 (stereo unspecified),-1%,7%,-11%,-7%,-4%,22
CCOC(=O)COc1cccc2c(=O)n(CC(=O)N3CCCCC3)ccc12,4%,5%,-3%,13%,-19%,25
Cc1ccc(-n2ncc(C(=O)NCc3cccs3)c2C2CCN(C(=O)OC(C)(C)C)CC2)cc1,x,-11%,23µM*,u,-24%,x
COc1cccc(C(O)c2nc(-c3ccccc3OC)cs2)c1 (stereo unspecified),x,23%,u,u,-20%,-15
CC(C)OC(=O)N(C)C[C@H]1OCc2cn(nn2)CCCC(=O)N([C@H](C)CO)C[C@@H]1C,x,2%,-7%,-15%,0%,3
COc1ccc2c(c1)CCc1cnc(-n3ncc(C(=O)NC4CCOC4)c3C3CC3)nc1-2 (stereo unspecified),x,x,-8%[9.04 µM],u,x,x
CC(C)c1c(C(=O)N/N=C/c2ccccc2OCc2c(F)cccc2Cl)nnn1-c1nonc1N,-2%,-23%,5.8µM*,2.3µM*,9%,69
SMILES,S-ASM inh,TGFb SMAD3 inh,TDP1 cell CPT,DT40 TDP1 no CPT,HepG2 tox,IL-1B inflam inh
O=C(OCC(=O)N(CCc1ccccc1)Cc1ccccc1)c1ccccc1NCCO,i,1%,u,u,-2%,12
CN(C)S(=O)(=O)c1ccc(NC(=O)CSc2nc3ccccc3n2-c2ccccc2)cc1,-11%,-2%,u,21µM*,-13%,-6
Cc1ccc(NC2CCCN(C(=O)c3ccnc(Cl)c3)C2)cc1C (stereo unspecified),1%,11%,1%,5%,5%,19
COc1ccc(CN2CCCC(C(=O)c3ccc4c(c3)OCO4)C2)c(F)c1 (stereo unspecified),5%,-24%,-30%,u,-30%,3
CC(C)c1nnc(NC(=O)CC(C)c2ccccc2)s1 (stereo unspecified),-3%,-7%,-13%,-28%,5%,16
O=C1C=CC(=O)N1c1ccc(-c2nc3ccccc3o2)cc1,x,u,1.8µM*,1.6µM*,-43%,-22
Cc1ccc(OCC(=O)Nc2nc(-c3ccccn3)cs2)c(C)c1,-6%,-25%,u,u,-13%,45
COc1ccc(-c2nc(C(N)=O)c3c(n2)n(-c2ccccc2OC)c(=O)n3C)c(OC)c1,x,8%,x,x,3%,x
COc1ccc(N2CCN(C(=O)CCNS(=O)(=O)c3cc(Br)cnc3N)CC2)cc1,-8%,8%,-27%,u,0%,-3
CCCCn1c(N)c(N(CC(C)C)C(=O)CCNC(=O)c2ccc(Cl)cc2)c(=O)[nH]c1=O,4%,0%,3%,5%,-1%,0
Cc1ccc(-c2cc(C(=O)N3CCN(C(=O)c4ccco4)CC3)no2)cc1,2%,0%,u,-13%,-8%,-14
Cc1ccc(CNS(=O)(=O)c2c(C)nc3sc(C)cn3c2=O)cc1,x,15%,u,-26%,-5%,x
CC(=O)SC1CC2=CC(=O)CCC2(C)C2CCC3(C)C(CCC34CCC(=O)O4)C12 (stereo unspecified),0%,-1%,u,u,-4%,u
Cc1ccc(S(=O)(=O)N(C)C)cc1NC(=O)CSc1ncc(C(F)(F)F)cc1Cl,-4%,8%,u,u,-20%,u
Cc1ccc(O)c(-c2n[nH]c3c2C(c2ccccc2F)N(Cc2ccco2)C3=O)c1 (stereo unspecified),x,u,u,21µM*,11µM*,x
CC(CCc1ccccc1)OS(N)(=O)=O (stereo unspecified),2%,16%,-19%,-15%,21%,14
Oc1ccc(-c2nc3ccccc3s2)cc1,i,u,u,-16%,-59%,14

# Source: PubChem (National Center for Advancing Translational Sciences (NCATS))
